Molecular target: AgAbp1
Assay: SPOT peptide array binding signal intensity (averaged, normalized) (arbitrary units (background-subtracted, floor 0; scale differs between SH3 domains)); higher = stronger binding of the SH3 domain to the peptide
Method in brief: (§1)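 Peptides were synthetic 15-mers on cellulose membranes, with every cysteine replaced by serine. They were incubated overnight at 4°C with GST-SH3 domains from four yeast species at 10 μg/ml in TBS-based blocking buffer. Binding signal, the replicate-averaged normalized and background-subtracted spot intensity, is in arbitrary units that differ between domains.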

Binder	SPOT peptide array binding signal intensity
DHPKGPPPPPPPDEK	9

Molecular target: AgBbc1
Assay: as above
Method in brief: as §1

Binder	SPOT peptide array binding signal intensity
DHPKGPPPPPPPDEK	3.75

Molecular target: AgBem1-D1
Assay: as above
Method in brief: as §1

Binder	SPOT peptide array binding signal intensity
DHPKGPPPPPPPDEK	≤ 0

Molecular target: AgBzz1-D1
Assay: as above
Method in brief: as §1

Binder	SPOT peptide array binding signal intensity
DHPKGPPPPPPPDEK	1100

Molecular target: AgBzz1-D2
Assay: as above
Method in brief: as §1

Binder	SPOT peptide array binding signal intensity
DHPKGPPPPPPPDEK	111

Molecular target: AgCyk3
Assay: as above
Method in brief: as §1

Binder	SPOT peptide array binding signal intensity
DHPKGPPPPPPPDEK	≤ 0

Molecular target: AgFus1
Assay: as above
Method in brief: as §1

Binder	SPOT peptide array binding signal intensity
DHPKGPPPPPPPDEK	6.5

Molecular target: AgHof1
Assay: as above
Method in brief: as §1

Binder	SPOT peptide array binding signal intensity
DHPKGPPPPPPPDEK	≤ 0

Molecular target: AgHse1
Assay: as above
Method in brief: as §1

Binder	SPOT peptide array binding signal intensity
DHPKGPPPPPPPDEK	33

Molecular target: AgLsb1
Assay: as above
Method in brief: as §1

Binder	SPOT peptide array binding signal intensity
DHPKGPPPPPPPDEK	1.5

Molecular target: AgLsb4
Assay: as above
Method in brief: as §1

Binder	SPOT peptide array binding signal intensity
DHPKGPPPPPPPDEK	≤ 0

Molecular target: AgMyo5
Assay: as above
Method in brief: as §1

Binder	SPOT peptide array binding signal intensity
DHPKGPPPPPPPDEK	1710

Molecular target: AgNbp2
Assay: as above
Method in brief: as §1

Binder	SPOT peptide array binding signal intensity
DHPKGPPPPPPPDEK	7

Molecular target: AgRvs167
Assay: as above
Method in brief: as §1

Binder	SPOT peptide array binding signal intensity
DHPKGPPPPPPPDEK	1.17

Molecular target: AgSho1
Assay: as above
Method in brief: as §1

Binder	SPOT peptide array binding signal intensity
DHPKGPPPPPPPDEK	≤ 0

Molecular target: AgSla1-D1-D2
Assay: as above
Method in brief: as §1

Binder	SPOT peptide array binding signal intensity
DHPKGPPPPPPPDEK	14

Molecular target: AgSla1-D3
Assay: as above
Method in brief: as §1

Binder	SPOT peptide array binding signal intensity
DHPKGPPPPPPPDEK	297

Molecular target: CaAbp1-D1
Assay: as above
Method in brief: as §1

Binder	SPOT peptide array binding signal intensity
DHPKGPPPPPPPDEK	1.5

Molecular target: CaAbp1-D2
Assay: as above
Method in brief: as §1

Binder	SPOT peptide array binding signal intensity
DHPKGPPPPPPPDEK	1

Molecular target: CaBbc1
Assay: as above
Method in brief: as §1

Binder	SPOT peptide array binding signal intensity
DHPKGPPPPPPPDEK	≤ 0

Molecular target: CaBem1-D1
Assay: as above
Method in brief: as §1

Binder	SPOT peptide array binding signal intensity
DHPKGPPPPPPPDEK	≤ 0

Molecular target: CaBzz1-D1
Assay: as above
Method in brief: as §1

Binder	SPOT peptide array binding signal intensity
DHPKGPPPPPPPDEK	2890

Molecular target: CaBzz1-D2
Assay: as above
Method in brief: as §1

Binder	SPOT peptide array binding signal intensity
DHPKGPPPPPPPDEK	2700

Molecular target: CaCyk3
Assay: as above
Method in brief: as §1

Binder	SPOT peptide array binding signal intensity
DHPKGPPPPPPPDEK	≤ 0

Molecular target: CaFus1
Assay: as above
Method in brief: as §1

Binder	SPOT peptide array binding signal intensity
DHPKGPPPPPPPDEK	≤ 0

Molecular target: CaHof1
Assay: as above
Method in brief: as §1

Binder	SPOT peptide array binding signal intensity
DHPKGPPPPPPPDEK	2.5

Molecular target: CaHse1
Assay: as above
Method in brief: as §1

Binder	SPOT peptide array binding signal intensity
DHPKGPPPPPPPDEK	6

Molecular target: CaLsb1
Assay: as above
Method in brief: as §1

Binder	SPOT peptide array binding signal intensity
DHPKGPPPPPPPDEK	≤ 0

Molecular target: CaLsb4
Assay: as above
Method in brief: as §1

Binder	SPOT peptide array binding signal intensity
DHPKGPPPPPPPDEK	20.5

Molecular target: CaMyo5
Assay: as above
Method in brief: as §1

Binder	SPOT peptide array binding signal intensity
DHPKGPPPPPPPDEK	38.8

Molecular target: CaNbp2
Assay: as above
Method in brief: as §1

Binder	SPOT peptide array binding signal intensity
DHPKGPPPPPPPDEK	≤ 0

Molecular target: CaRvs167
Assay: as above
Method in brief: as §1

Binder	SPOT peptide array binding signal intensity
DHPKGPPPPPPPDEK	0.667

Molecular target: CaRvs167-3
Assay: as above
Method in brief: as §1

Binder	SPOT peptide array binding signal intensity
DHPKGPPPPPPPDEK	≤ 0

Molecular target: CaSho1
Assay: as above
Method in brief: as §1

Binder	SPOT peptide array binding signal intensity
DHPKGPPPPPPPDEK	7.5

Molecular target: CaSla1-D1-D2
Assay: as above
Method in brief: as §1

Binder	SPOT peptide array binding signal intensity
DHPKGPPPPPPPDEK	12

Molecular target: CaSla1-D3
Assay: as above
Method in brief: as §1

Binder	SPOT peptide array binding signal intensity
DHPKGPPPPPPPDEK	2.75

Molecular target: ScAbp1
Assay: as above
Method in brief: as §1

Binder	SPOT peptide array binding signal intensity
DHPKGPPPPPPPDEK	4

Molecular target: ScBbc1
Assay: as above
Method in brief: as §1

Binder	SPOT peptide array binding signal intensity
DHPKGPPPPPPPDEK	3.5

Molecular target: ScBem1-D1
Assay: as above
Method in brief: as §1

Binder	SPOT peptide array binding signal intensity
DHPKGPPPPPPPDEK	4

Molecular target: ScBzz1-D1
Assay: as above
Method in brief: as §1

Binder	SPOT peptide array binding signal intensity
DHPKGPPPPPPPDEK	3400

Molecular target: ScBzz1-D2
Assay: as above
Method in brief: as §1

Binder	SPOT peptide array binding signal intensity
DHPKGPPPPPPPDEK	45

Molecular target: ScCyk3
Assay: as above
Method in brief: as §1

Binder	SPOT peptide array binding signal intensity
DHPKGPPPPPPPDEK	1

Molecular target: ScFus1
Assay: as above
Method in brief: as §1

Binder	SPOT peptide array binding signal intensity
DHPKGPPPPPPPDEK	8.5

Molecular target: ScHof1
Assay: as above
Method in brief: as §1

Binder	SPOT peptide array binding signal intensity
DHPKGPPPPPPPDEK	1

Molecular target: ScHse1
Assay: as above
Method in brief: as §1

Binder	SPOT peptide array binding signal intensity
DHPKGPPPPPPPDEK	2

Molecular target: ScLsb1
Assay: as above
Method in brief: as §1

Binder	SPOT peptide array binding signal intensity
DHPKGPPPPPPPDEK	1

Molecular target: ScLsb2
Assay: as above
Method in brief: as §1

Binder	SPOT peptide array binding signal intensity
DHPKGPPPPPPPDEK	≤ 0

Molecular target: ScLsb3
Assay: as above
Method in brief: as §1

Binder	SPOT peptide array binding signal intensity
DHPKGPPPPPPPDEK	≤ 0

Molecular target: ScLsb4
Assay: as above
Method in brief: as §1

Binder	SPOT peptide array binding signal intensity
DHPKGPPPPPPPDEK	0.5

Molecular target: ScMyo3
Assay: as above
Method in brief: as §1

Binder	SPOT peptide array binding signal intensity
DHPKGPPPPPPPDEK	1750

Molecular target: ScMyo5
Assay: as above
Method in brief: as §1

Binder	SPOT peptide array binding signal intensity
DHPKGPPPPPPPDEK	1380

Molecular target: ScNbp2
Assay: as above
Method in brief: as §1

Binder	SPOT peptide array binding signal intensity
DHPKGPPPPPPPDEK	18.5

Molecular target: ScPex13
Assay: as above
Method in brief: as §1

Binder	SPOT peptide array binding signal intensity
DHPKGPPPPPPPDEK	≤ 0

Molecular target: ScRvs167
Assay: as above
Method in brief: as §1

Binder	SPOT peptide array binding signal intensity
DHPKGPPPPPPPDEK	0.5

Molecular target: ScSho1
Assay: as above
Method in brief: as §1

Binder	SPOT peptide array binding signal intensity
DHPKGPPPPPPPDEK	≤ 0

Molecular target: ScSla1-D1-D2
Assay: as above
Method in brief: as §1

Binder	SPOT peptide array binding signal intensity
DHPKGPPPPPPPDEK	≤ 0

Molecular target: ScSla1-D3
Assay: as above
Method in brief: as §1

Binder	SPOT peptide array binding signal intensity
DHPKGPPPPPPPDEK	2.5

Molecular target: SpAbp1-D1
Assay: as above
Method in brief: as §1

Binder	SPOT peptide array binding signal intensity
DHPKGPPPPPPPDEK	8

Molecular target: SpBbc1
Assay: as above
Method in brief: as §1

Binder	SPOT peptide array binding signal intensity
DHPKGPPPPPPPDEK	≤ 0

Molecular target: SpBzz1-D1
Assay: as above
Method in brief: as §1

Binder	SPOT peptide array binding signal intensity
DHPKGPPPPPPPDEK	155

Molecular target: SpBzz1-D2
Assay: as above
Method in brief: as §1

Binder	SPOT peptide array binding signal intensity
DHPKGPPPPPPPDEK	1.75

Molecular target: SpCyk3
Assay: as above
Method in brief: as §1

Binder	SPOT peptide array binding signal intensity
DHPKGPPPPPPPDEK	≤ 0

Molecular target: SpHof1
Assay: as above
Method in brief: as §1

Binder	SPOT peptide array binding signal intensity
DHPKGPPPPPPPDEK	1

Molecular target: SpHof1-2
Assay: as above
Method in brief: as §1

Binder	SPOT peptide array binding signal intensity
DHPKGPPPPPPPDEK	6.5

Molecular target: SpHof1-3
Assay: as above
Method in brief: as §1

Binder	SPOT peptide array binding signal intensity
DHPKGPPPPPPPDEK	4

Molecular target: SpHse1
Assay: as above
Method in brief: as §1

Binder	SPOT peptide array binding signal intensity
DHPKGPPPPPPPDEK	87.2

Molecular target: SpLsb1
Assay: as above
Method in brief: as §1

Binder	SPOT peptide array binding signal intensity
DHPKGPPPPPPPDEK	≤ 0

Molecular target: SpLsb4
Assay: as above
Method in brief: as §1

Binder	SPOT peptide array binding signal intensity
DHPKGPPPPPPPDEK	≤ 0

Molecular target: SpMyo1
Assay: as above
Method in brief: as §1

Binder	SPOT peptide array binding signal intensity
DHPKGPPPPPPPDEK	1880

Molecular target: SpNbp2
Assay: as above
Method in brief: as §1

Binder	SPOT peptide array binding signal intensity
DHPKGPPPPPPPDEK	18.5

Molecular target: SpPex13
Assay: as above
Method in brief: as §1

Binder	SPOT peptide array binding signal intensity
DHPKGPPPPPPPDEK	10

Molecular target: SpRvs167
Assay: as above
Method in brief: as §1

Binder	SPOT peptide array binding signal intensity
DHPKGPPPPPPPDEK	≤ 0

Molecular target: SpSla1-D1-D2
Assay: as above
Method in brief: as §1

Binder	SPOT peptide array binding signal intensity
DHPKGPPPPPPPDEK	10

Molecular target: SpSla1-D3
Assay: as above
Method in brief: as §1

Binder	SPOT peptide array binding signal intensity
DHPKGPPPPPPPDEK	13

Reference: the supplement of paper PMC4466140
